Assay results taken from PubChem BioAssay AID588345 (Broad Institute, 2011).
Out of some 1,300 compounds screened, about 850 (65%) were called active. Not shown: some 1% with an inconclusive outcome. No rule for the calls is given here. The set was probably picked from earlier hits. Only a sample is shown. Potency and affinity values are given separately.

Each molecule was assayed against Dual specificity tyrosine-phosphorylation-regulated kinase 1A (Rattus norvegicus) (UniProt Q63470) (assay: Dyrk1A enzyme activity inhibition – biochemical, cherry-pick, plate reader, 2124-01, dose response (AID 588345)). Conditions: Dyrk1A kinase biochemical assay; series mostly up to 12 µM; activity change, negative = inhibition: at the top concentration.

Activity change, negative = inhibition, inactive:
Cc1cc(=O)oc2ccc(OC(=O)c3cccc(S(=O)(=O)N4CCOCC4)c3)cc12 18.6%, CCc1cc2c(NC3CCCC3)ncnc2s1 12.8%, COc1cccc(Nc2nc(NCCO)c3ccccc3n2)c1 -31.2%, CCCCCC1CC(CC(C)C(=O)Nc2nncs2)C(=O)O1 (centres undefined) -3.8%, CCC(C)NC(=O)C1CCCN(S(=O)(=O)c2ccc3c(c2)CC(C)N3C(=O)C2CC2)C1 (centres undefined) -4.01%, Clc1ccc(C2CC(c3cccs3)n3ncnc3N2)c(Cl)c1 (centres undefined) 17%, O=C(Cn1c(-c2cncs2)nc2ccccc21)NCc1ccccc1 -0.95%, Cn1c(=O)[nH]c2cc3ccccc3cc21 -26.9%, S=c1sc2ccccc2n1CCc1ccncc1 18.3%, COc1ccc(N(CC(=O)Nc2ccc3c(c2)OCCO3)S(=O)(=O)c2c(C)nn(C)c2C)cc1 -4.22%, CC(C)(C)C1=Nn2c(nnc2-c2ccccc2F)SC1 9.33%, O=C(Nc1ccc2cn[nH]c2c1)c1c(Cl)cccc1Cl -27.4%, COc1ccc(N/C=C2\C(=O)CCc3c2oc2cc(Cl)c(O)c(Cl)c32)cc1 3.91%, Oc1c(Cl)c(Cl)c2ncccc2c1Cl 1.52%, Fc1ccccc1-c1nc(-c2ccc(-c3nn[nH]n3)cc2)no1 -18.5%, Oc1cccc2c(-c3nn[nH]n3)ccnc12 -23.7%, COc1ccc(-c2cn[nH]c2C)cc1 5.41%, Cc1cc(C)c(CN2CCN(C(=O)Cn3ccc(N)nc3=O)CC2)c(C)c1 -5.75%, CCCCCCCCCCCCN1[C@@H](CC(=O)OC)c2cc(C(F)(F)F)ccc2S1(=O)=O -2.65%, CC(=O)c1cccc(NC(=O)Nc2ccc3c(c2)N(C)C(=O)CS3)c1 -33.8%, CSc1nnc(-c2cc3c(-c4ccccc4)nn(C)c3s2)n1C -1.21%, Cn1cnc2c(=O)sc3ccccc3c21 12.6%, O=C(C1CC(=O)N(C2CCCC2)C1)N1CCN(c2ccc(F)cc2)CC1 (centres undefined) -6.71%, c1csc(CNc2ncnc3ccc(-c4ccc5c(c4)OCCO5)cc23)c1 -0.763%, O=C(NCc1ccccc1)C1=C[C@H](c2ccccc2)C[C@H](OCc2ccc(CO)cc2)O1 -7.49%, c1ccc(-c2nnc(CSc3ccc4c(c3)OCCO4)o2)cc1 -3.53%, O=[N+]([O-])c1ccc2c(c1)C(=NO)c1cc(F)ccc1-2 -3.6%, O=C(O)CCC(=O)Nc1ccc(N2CCCCCC2)cc1 8.95%, Cc1cccc(Nc2nc(N)c([N+](=O)[O-])c(N3CCC(C)CC3)n2)c1 -14.7%, COC(=O)c1nccc2c1[nH]c1ccccc12 -5.75%, CCC1NC(C(=O)O)Cc2c1[nH]c1ccccc21 (centres undefined) -58%, CC(C)C[C@H]1COCCS(=O)(=O)N1Cc1ccc(Cl)c(Cl)c1 5.26%, CCOC(=O)Cn1c(-c2cccnc2Cl)nc2ccccc21 0.621%, O=C(CN1CCOCC1)Nc1nc2ccc([N+](=O)[O-])cc2s1 3.97%, CC1CCc2nc(NC(=O)c3ccc(N4C(=O)CCC4=O)cc3)sc2C1 (centres undefined) 7.56%, CC1CCc2nc(NC(=O)CN3CCN(Cc4ccc5c(c4)OCO5)CC3)sc2C1 (centres undefined) -4.24%, Cc1noc(C)c1-c1ccc2ncnc(NC(C)c3ccco3)c2c1 (centres undefined) 8.27%, O=C(Nc1cccc(Cl)c1)ON=C1c2ccccc2-c2ccccc21 3.04%, CCC(=O)Nc1c(C#N)c2nc3ccccc3nc2n1-c1ccccc1C 4.55%, Cc1ccc(NC(=S)Nc2ccc3cn[nH]c3c2)cc1 5.74%, COc1ccc2c(c1)C(=O)N1[C@H]3c4cc(C)ccc4OC[C@@H]3[C@H](c3ccccc3)[C@]1(C)C(=O)N2 11.7%, Cc1c(C(=O)O)sc2nc(-c3cccs3)cc(C(F)(F)F)c12 7.06%, O=C1CCCC2=C1Sc1ccc(Cl)cc1N2 4.76%, O=C1c2ccccc2S(=O)(=O)N1Cc1nnc(-c2ccccc2Br)o1 7.82%, CC(C)=CCc1cc(-c2oc3cc(O)cc(O)c3c(=O)c2O)ccc1O -82.8%, O=C(Nc1ncc2c(n1)-c1ccccc1CC2)c1ccc(Cl)cc1 -60.6%, CCOCCCNC(=O)C(NC(=O)c1ccc(=O)[nH]c1)c1ccc(Cl)cc1 (centres undefined) 14.2%, Cc1cccc(C(C)n2nnc3ccccc32)c1O (centres undefined) 12.8%, O=c1cc(-c2ccc(O)cc2)oc2c(O)c(O)c(O)c(O)c12 -19.7%, O=c1oc(-c2ccc(O)c(O)c2)cc2cc(O)cc(O)c12 16%, CN(C)CCCOC(=O)COc1ccc(Br)cc1 8.36%, CCn1c(NC(=O)c2ccccc2)c(-c2cccs2)c(=O)c2ccccc21 10.9%, CCN(CC)C(=O)Oc1ccc2c(c1)O/C(=C\c1ccco1)C2=O 8.84%, O=c1cc(-c2ccco2)oc2c1ccc1ccccc12 -51.9%, COc1cc(/C=C2\SC(N)=NC2=O)ccc1O -2.03%, OC(c1cc(C(F)(F)F)nc2c(Cl)cc(Cl)cc12)C1CCCCN1 (centres undefined) -7.03%, O=C(O)c1cccc2c1/C(=N/O)c1ccccc1-2 5.06%, CCn1c2ccccc2c2nc3cc(C(=O)O)ccc3nc21 0.717%, COc1ccc(NC(=S)N(CCc2c(C)[nH]c3ccccc23)Cc2cccnc2)cc1 8.34%, S=C(Nc1cccnc1)Nc1cccc2cnccc12 15.1%, Cc1cc2nncn2c2ccccc12 -2.5%, COc1ccc(NC(=O)N(C)C[C@H]2Oc3c(NS(=O)(=O)c4cccs4)cccc3C(=O)N([C@@H](C)CO)C[C@@H]2C)cc1 -6.15%, C[C@@H]1C=C(C(=O)NCc2nc3ccccc3[nH]2)O[C@H](OCCCCO)C1 -1.23%, O=C1CN(C(=O)C2CCC(=O)N(CCc3ccc(Cl)cc3)C2)CCN1 (centres undefined) -3.16%, COc1ccc2nc(C)c3c(c2c1)OC(C(C)(Cl)Br)C3 (centres undefined) 0.503%, COc1ccc2oc(N)c(C=O)c(=O)c2c1 15.7%, c1cnc2ncc3sccc3c2c1 1.55%, O=c1c(O)c(-c2ccccc2)oc2cc(O)cc(O)c12 -30.9%, O=c1c(O)c(-c2cc(O)c(O)c(O)c2)oc2cc(O)cc(O)c12 -91.1%, Cc1cccc(CNc2ncnc3ccc(-c4ccc5c(c4)OCO5)cc23)c1 -5.35%, O=C(CN1CCOCC1)Nc1nc2ccc(F)cc2s1 0.711%, COc1ccc(OC)c(N=c2oc3cc(O)ccc3cc2C(N)=O)c1 19%, NC(=O)c1cc2ccc(O)cc2oc1=Nc1ccccc1 -0.226%, COc1ccc2nc(-n3c(O)c(C4=c5ccccc5=NC4=O)[nH]c3=S)sc2c1 -2.12%
